PD-1 reverse act: activators reversing PD-1 mediated T-cell inhibition; primary human CD4 T cells, PD-L1 beads, CellTiter-Glo 96 h; activation, % (concentration not given with the values); 29,000 tested, under 10 active; AID 2316; call rule not given here;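 further: 0% = median vehicle wells and 100% = positive control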
NOMO-1 viab: STK33 inhibitor candidate reducing NOMO-1 cell viability; AID 2330; inhibition, % (test concentration not listed); NOMO-1 AML viability, CellTiter-Glo luminescence, 72 h; 7.5% of 37,000 active; in the data active means inhibition above about 80%; inconclusive means no clear call, values can overlap the other calls
STK33 kin inh: inhibitors of human STK33 kinase | inhibition, % at 12.5 µM | ADP-Glo luminescence, MBP substrate | 0.44% of 27,000 active | AID 2322; in the data active means inhibition above about 20%; inconclusive means no clear call, values can overlap the other calls
Target sequence (Q9BYT3 whole entry, looked up): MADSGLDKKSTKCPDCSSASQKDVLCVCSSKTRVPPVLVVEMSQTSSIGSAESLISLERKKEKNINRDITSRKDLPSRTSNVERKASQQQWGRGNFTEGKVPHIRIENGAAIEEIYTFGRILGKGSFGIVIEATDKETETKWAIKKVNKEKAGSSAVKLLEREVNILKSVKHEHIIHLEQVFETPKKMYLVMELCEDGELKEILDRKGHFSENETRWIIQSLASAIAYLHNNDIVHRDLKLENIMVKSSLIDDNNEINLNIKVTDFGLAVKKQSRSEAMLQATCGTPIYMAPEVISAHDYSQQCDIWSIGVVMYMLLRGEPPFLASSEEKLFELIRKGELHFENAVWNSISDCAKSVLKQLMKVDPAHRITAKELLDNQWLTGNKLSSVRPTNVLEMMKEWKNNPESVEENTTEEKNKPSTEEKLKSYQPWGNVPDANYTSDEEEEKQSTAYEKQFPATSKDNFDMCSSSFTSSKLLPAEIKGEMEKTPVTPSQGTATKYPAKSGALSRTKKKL
Numbers without * were called inactive. The entries come from a sample that favours hits as a whole.

What do the screens show for `O=C(CSc1nc2ccccc2c(=O)n1-c1ccc(Cl)cc1)Nc1cccc(Cl)c1`?
PD-1 reverse act: 0; NOMO-1 viab: 34; STK33 kin inh: -2

How did Cc1ccc(CN2C(=O)C(O)(CC(=O)c3cccc(N)c3)c3cc(Cl)ccc32)cc1 (stereo unspecified) do in these assays?
PD-1 reverse act: -2; NOMO-1 viab: 133*; STK33 kin inh: 3

How did CCn1c2ccccc2c2cc(NC(=O)CN(C)S(=O)(=O)c3ccccc3)ccc21 do in these assays?
NOMO-1 viab: 42; STK33 kin inh: 0

Results for C[C@H]1CN([C@@H](C)CO)C(=O)Cc2cc(NS(=O)(=O)c3ccc(Cl)cc3)ccc2O[C@@H]1CN(C)Cc1ccc(Cl)c(Cl)c1 ?
PD-1 reverse act: -1; NOMO-1 viab: 84*; STK33 kin inh: 10

Results for Cc1ccccc1-c1nnc(SCC(=O)Nc2ccc(N3CCOCC3)cc2)o1 ?
NOMO-1 viab: -4; STK33 kin inh: 1

Results for C[C@H]1CN([C@@H](C)CO)C(=O)c2cc(NC(=O)c3ccncc3)ccc2O[C@@H]1CN(C)Cc1ccc(C(F)(F)F)cc1 ?
PD-1 reverse act: -1; NOMO-1 viab: -4; STK33 kin inh: 1

What do the screens show for `CCOc1ccccc1NC(=O)Cn1cnc2scc(-c3ccc(Cl)cc3)c2c1=O`?
PD-1 reverse act: 0; NOMO-1 viab: 14; STK33 kin inh: 5

How did O=C(CCSc1nc2ccccc2o1)Nc1ccc(F)cc1 do in these assays?
NOMO-1 viab: -16; STK33 kin inh: 3

What do the screens show for `CCc1cccc(C)c1NC(=O)CNS(=O)(=O)c1ccc(Cl)cc1`?
PD-1 reverse act: 0; NOMO-1 viab: -8; STK33 kin inh: 1

What do the screens show for `CCN(CC(=O)Nc1cccc(Cl)c1)S(=O)(=O)c1ccc(Br)cc1`?
NOMO-1 viab: 11; STK33 kin inh: -1

How did C[C@@H]1CN([C@@H](C)CO)C(=O)c2cc(NC(=O)Nc3ccc(F)cc3)ccc2O[C@@H]1CN(C)Cc1ccc(C(=O)Nc2ccccc2N)cc1 do in these assays?
PD-1 reverse act: -1; NOMO-1 viab: inconclusive

What do the screens show for `COc1ccc(C(C)NC(=O)c2cc(-c3ccccn3)nc3ccc(Br)cc23)cc1OC` (stereo unspecified)?
NOMO-1 viab: 90*; STK33 kin inh: 0

How did C[C@H](CO)N1C[C@H](C)[C@H](CN(C)Cc2ccncc2)Oc2ccc(NC(=O)CCCCCC(=O)Nc3ccccc3N)cc2CC1=O do in these assays?
PD-1 reverse act: 0; NOMO-1 viab: 49

How did CC(C)NC(=O)Nc1cccc2c1O[C@H](CN(C)Cc1ccc(Cl)c(Cl)c1)[C@H](C)CN([C@@H](C)CO)C2=O do in these assays?
NOMO-1 viab: 12

Results for COc1ccc(CN(C)C[C@@H]2Oc3ccc(NC(=O)CCCCCC(=O)Nc4ccccc4N)cc3CC(=O)N([C@@H](C)CO)C[C@@H]2C)cc1 ?
PD-1 reverse act: 0; NOMO-1 viab: 127*

Results for COc1ccc(C2CC(=O)c3c(O)cc(O[C@@H]4O[C@H](CO)[C@@H](OC5OCC(O)(CO)C5O)[C@H](O)[C@H]4O)cc3O2)cc1 (stereo partly specified) ?
PD-1 reverse act: -1; NOMO-1 viab: 15; STK33 kin inh: 1

How did COc1ccc(NC(=O)Nc2ccc3c(c2)CC(=O)N([C@@H](C)CO)C[C@H](C)[C@H](CN(C)Cc2ccc(C(=O)Nc4ccccc4N)cc2)O3)cc1 do in these assays?
PD-1 reverse act: -2; NOMO-1 viab: 126*

How did O=C(Nc1cc(C(F)(F)F)ccc1Cl)C(Cc1ccccc1)N1C(=O)C2C3C=CC(C4CC34)C2C1=O (stereo unspecified) do in these assays?
PD-1 reverse act: -2; NOMO-1 viab: 51; STK33 kin inh: 2

How did CCN1/C(=C/C2=CC(=O)CC(C)(C)C2)Sc2ccccc21 do in these assays?
PD-1 reverse act: -1; NOMO-1 viab: 113*

What do the screens show for `Cc1ccc(S(=O)(=O)Nc2cccc3c2O[C@H](CN(C)Cc2ccc(Cl)c(Cl)c2)[C@H](C)CN([C@@H](C)CO)C3=O)cc1`?
NOMO-1 viab: 104*

How did CC(C)C[C@](CC(=O)OCc1ccc(O[C@@H]2O[C@H](CO)[C@@H](O)[C@H](O)[C@H]2O)cc1)(O[C@@H]1O[C@H](CO)[C@@H](O)[C@H](O)[C@H]1O)C(=O)OCc1ccc(O[C@@H]2O[C@H](CO)[C@@H](O)[C@H](O)[C@H]2O)cc1 do in these assays?
PD-1 reverse act: 0; NOMO-1 viab: 95*; STK33 kin inh: -1

Results for C[C@@H]1CN([C@@H](C)CO)C(=O)c2cccc(NC(=O)Nc3ccc(C(F)(F)F)cc3)c2O[C@@H]1CN(C)C(=O)Nc1cccc2ccccc12 ?
PD-1 reverse act: -1; NOMO-1 viab: 66

How did O=C1N(C2CCCCC2)C(=NC2CCCCC2)SC12CC2 do in these assays?
PD-1 reverse act: -2; NOMO-1 viab: 19

How did CC1CCc2c(sc3ncn(CC(=O)Nc4c(C(C)C)cccc4C(C)C)c(=O)c23)C1 (stereo unspecified) do in these assays?
PD-1 reverse act: 1; NOMO-1 viab: 46; STK33 kin inh: 3

What do the screens show for `COc1ccc(Oc2c(C(F)(F)F)oc3cc(OCC(=O)Nc4ccccc4F)ccc3c2=O)cc1`?
PD-1 reverse act: -7; NOMO-1 viab: 96*; STK33 kin inh: 6

How did O=C(CSc1nc(O)c(-c2ccccc2)c(=O)[nH]1)N(c1ccccc1)c1ccccc1 do in these assays?
STK33 kin inh: 0

Results for O=C(CSc1nc(-c2ccccc2)c2cc(Cl)ccc2n1)N1N=CCC1c1ccccc1 (stereo unspecified) ?
PD-1 reverse act: -1; NOMO-1 viab: 43; STK33 kin inh: 7

What do the screens show for `Cc1cccc(NC(=O)c2ccccc2NC(=O)COc2ccccc2Cl)c1C`?
PD-1 reverse act: -1; NOMO-1 viab: 23; STK33 kin inh: -1

How did COC(=O)C(CC(=O)c1ccc(Cl)cc1)c1cc(=O)oc2cc(OC)ccc12 (stereo unspecified) do in these assays?
NOMO-1 viab: 37; STK33 kin inh: 1

How did NC(=NC(=O)c1ccc(Cl)cc1)c1ccc(C(F)(F)F)cn1 do in these assays?
PD-1 reverse act: -2; NOMO-1 viab: 13; STK33 kin inh: -1

What do the screens show for `CC(C)(O)C#Cc1ccccc1C(=O)NC(Cc1c[nH]c2ccccc12)C(=O)O` (stereo unspecified)?
NOMO-1 viab: 11; STK33 kin inh: 0

What do the screens show for `CCc1ccc(CCC(=O)Nc2ccc(Cl)cc2Cl)o1`?
PD-1 reverse act: -3; NOMO-1 viab: 48; STK33 kin inh: -2

What do the screens show for `C[C@@H]1CN([C@H](C)CO)C(=O)c2cccc(N(C)C)c2O[C@H]1CN(C)Cc1ccc(C(F)(F)F)cc1`?
PD-1 reverse act: -7; NOMO-1 viab: 81*

What do the screens show for `CC(=O)c1cccc(NC(=O)CSC2=C(C#N)C(c3ccccc3C)C3=C(CCCC3=O)N2)c1` (stereo unspecified)?
PD-1 reverse act: -6; NOMO-1 viab: 32; STK33 kin inh: -1

How did COC(=O)c1cccc(NC(=O)CN(c2ccc(Cl)c(C(F)(F)F)c2)S(C)(=O)=O)c1C do in these assays?
PD-1 reverse act: -1; NOMO-1 viab: 142*; STK33 kin inh: -5

Results for C=C1C(=O)O[C@@H]2C[C@H](C)[C@@H]3CC(=O)C(C)=C3C[C@H]12 ?
PD-1 reverse act: -15; NOMO-1 viab: 121*; STK33 kin inh: -4

From PubChem BioAssay
